NOMO-1 viab: STK33 inhibitor candidate reducing NOMO-1 cell viability; inhibition, % (test concentration not listed); AID 2330; NOMO-1 AML viability, CellTiter-Glo luminescence, 72 h; hit rate 7.5% among 37,000; in the data active = inhibition above about 80%; inconclusive = no clear call, values can overlap the other calls
PD-1 reverse act: activators reversing PD-1 mediated T-cell inhibition. primary human CD4 T cells, PD-L1 beads, CellTiter-Glo 96 h. activation, % (concentration not given with the values). 29,000 tested, under 10 active; call rule not given here;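 also: 0% = median vehicle wells and 100% = positive control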
STK33 kin inh: human STK33 kinase inhibition | inhibition, % at 12.5 µM | hit rate 0.44% among 27,000 | Q9BYT3 | ADP-Glo luminescence, MBP substrate; in the data active = inhibition above about 20%; inconclusive = no clear call, values can overlap the other calls
Target sequence (Q9BYT3 whole entry, looked up): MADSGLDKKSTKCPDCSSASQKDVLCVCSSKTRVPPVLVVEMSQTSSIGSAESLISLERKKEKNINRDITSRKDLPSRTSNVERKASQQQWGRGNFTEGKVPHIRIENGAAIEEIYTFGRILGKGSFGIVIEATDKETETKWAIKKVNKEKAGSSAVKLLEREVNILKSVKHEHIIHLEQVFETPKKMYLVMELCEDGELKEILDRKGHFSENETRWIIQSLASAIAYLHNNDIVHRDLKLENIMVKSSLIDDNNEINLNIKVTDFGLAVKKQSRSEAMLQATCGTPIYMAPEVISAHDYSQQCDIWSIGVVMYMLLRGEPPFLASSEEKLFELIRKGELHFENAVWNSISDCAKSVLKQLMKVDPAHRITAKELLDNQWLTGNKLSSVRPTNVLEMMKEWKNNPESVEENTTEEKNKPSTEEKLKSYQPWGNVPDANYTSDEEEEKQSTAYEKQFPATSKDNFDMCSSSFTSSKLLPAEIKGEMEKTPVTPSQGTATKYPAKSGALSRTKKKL
An asterisk follows results filed as active. The full list was thinned out, with hits kept by preference.

COc1ccccc1NC(=O)C(CCS(C)(=O)=O)N1C(=O)c2ccc(Br)cc2C1=O (stereo not drawn) was read as NOMO-1 viab -20, PD-1 reverse act 2 and STK33 kin inh -4.
For CCOC(=O)CNC(=O)c1cc(-c2ccccn2)nc2c(C)c(Cl)ccc12 the results were NOMO-1 viab 97* and STK33 kin inh 0.
For C[C@H]1CN([C@@H](C)CO)C(=O)c2cc(NC(=O)Nc3cccc4ccccc34)ccc2O[C@H]1CN(C)Cc1ccc2c(c1)OCO2 the results were NOMO-1 viab 97*, PD-1 reverse act 0 and STK33 kin inh -1.
Screening CCN(CC)CCOc1ccccc1 returned NOMO-1 viab -1 and PD-1 reverse act 0.
C/C=C(\C)C(=O)O[C@H]1[C@H](OC(C)=O)[C@@]2(CO)C(CC1(C)C)C1=CCC3[C@@]4(C)CC[C@H](O[C@@H]5O[C@H](C(=O)O)[C@@H](O)[C@H](O[C@@H]6O[C@H](CO)[C@H](O)[C@H](O)[C@H]6O[C@@H]6O[C@@H](C)[C@H](O)[C@@H](O)[C@H]6O)[C@H]5O[C@@H]5O[C@H](CO)[C@@H](O)[C@H](O)[C@H]5O)C(C)(C)C4CC[C@@]3(C)[C@]1(C)C[C@H]2O (stereo partly drawn) was read as STK33 kin inh -5.
`O=C(Nc1ccc(Cc2ccc(O)c(NC(=O)c3ccccc3F)c2)cc1O)c1ccccc1F` gave NOMO-1 viab 27 and STK33 kin inh 1.
Screening COC(=O)c1ccccc1NC(=O)CCSc1ccc(C)cc1 returned NOMO-1 viab -16, PD-1 reverse act 2 and STK33 kin inh -2.
Screening C[C@@H]1CN([C@@H](C)CO)C(=O)c2cccc(NC(=O)Nc3ccc(C(F)(F)F)cc3)c2O[C@H]1CN(C)Cc1ccc(-c2ccccc2)cc1 returned NOMO-1 viab 77 and PD-1 reverse act -1.
`C/C(=C\Cc1c(O)cc2oc(C)cc(=O)c2c1O)CO[C@@H]1O[C@H](CO)[C@@H](O)[C@H](O)[C@H]1O` gave NOMO-1 viab 6, PD-1 reverse act -2 and STK33 kin inh -3.
`CCOC(=O)C1=C(CSc2ccc(Cl)cc2)NC(=O)NC1c1cc(C)ccc1C` (stereo not drawn) gave NOMO-1 viab 115* and PD-1 reverse act 1.
`COc1ccc(C)cc1N(CC(=O)Nc1cccc(Cl)c1Cl)S(C)(=O)=O` gave NOMO-1 viab 0, PD-1 reverse act 0 and STK33 kin inh 1.
Screening C[C@H]1CN([C@@H](C)CO)C(=O)Cc2cc(NC(=O)NC3CCCCC3)ccc2O[C@H]1CN(C)Cc1ccc(-c2ccccc2)cc1 returned NOMO-1 viab 114*, PD-1 reverse act -8 and STK33 kin inh 6.
`C[C@@H]1CN([C@H](C)CO)C(=O)c2cc(NS(=O)(=O)c3ccc(F)cc3)ccc2O[C@H]1CN(C)Cc1ccc(C(F)(F)F)cc1` gave NOMO-1 viab 81*, PD-1 reverse act -2 and STK33 kin inh -2.
C[C@H]1CN([C@@H](C)CO)C(=O)c2cccc(NC(=O)Nc3ccc4c(c3)OCO4)c2O[C@H]1CN(C)Cc1ccc(C(F)(F)F)cc1 was read as NOMO-1 viab 15 and PD-1 reverse act 0.
Screening C[C@H](CO)N1C[C@H](C)[C@H](CN(C)Cc2ccc(-c3ccccc3)cc2)Oc2c(NC(=O)C3CCOCC3)cccc2C1=O returned NOMO-1 viab 3 and PD-1 reverse act -1.
For COc1ccc(C(=O)N(Cc2nc(-c3ccccc3)no2)C(C)C)cc1OC the results were NOMO-1 viab -8, PD-1 reverse act 0 and STK33 kin inh -6.
COc1ccc(CN(C)C[C@@H]2Oc3ccc(NS(=O)(=O)c4ccc(C)cc4)cc3CC(=O)N([C@H](C)CO)C[C@@H]2C)cc1 was read as NOMO-1 viab 38.
For COC(=O)c1ccc(NC(=O)CSc2nncc3ccccc23)cc1 the results were NOMO-1 viab 15, PD-1 reverse act -3 and STK33 kin inh 4.
Screening Cc1ccc(NC(=O)CSc2n[nH]c(N)n2)cc1Cl returned NOMO-1 viab 18 and STK33 kin inh 1.
Cc1noc(C)c1S(=O)(=O)N(C)C[C@H]1OCCCC[C@@H](C)Oc2ccc(NC(=O)Nc3ccc(C(F)(F)F)cc3)cc2C(=O)N([C@H](C)CO)C[C@@H]1C was read as NOMO-1 viab 104*, PD-1 reverse act -3 and STK33 kin inh 0.
Screening CN(C)/C=N/n1cnc2sc3c(c2c1=O)CCCC3 returned NOMO-1 viab 4 and PD-1 reverse act 0.
For CC1(C)CC(=O)C2=C(C1)N(Cc1cccnc1)C(=O)C2(NC(=O)c1ccc(Cl)cc1Cl)C(F)(F)F (stereo not drawn) the results were NOMO-1 viab 2 and STK33 kin inh -4.
CC(C)NC(=O)Nc1ccc2c(c1)CC(=O)N([C@H](C)CO)C[C@H](C)[C@H](CN(C)Cc1ccc(C(=O)Nc3ccccc3N)cc1)O2 was read as NOMO-1 viab 126* and PD-1 reverse act -1.
Screening COc1cc(OC)cc(C2C(C#N)=C(N)Oc3n[nH]c(-c4cccnc4)c32)c1 (stereo not drawn) returned NOMO-1 viab 1 and STK33 kin inh -5.
For CN(CC(=O)Nc1ccc(Cl)cc1C(F)(F)F)S(=O)(=O)c1ccc(Br)cc1 the results were NOMO-1 viab -12 and STK33 kin inh -2.
`Cc1cccc(C(C)C)c1NC(=O)CN(C1CCCCC1)S(C)(=O)=O` gave NOMO-1 viab -1, PD-1 reverse act 1 and STK33 kin inh 1.
COc1ccc(NC(=O)Nc2ccc3c(c2)C(=O)N([C@@H](C)CO)C[C@@H](C)[C@@H](CN(C)Cc2ccc(Cl)c(Cl)c2)O3)cc1 was read as NOMO-1 viab 60, PD-1 reverse act 2 and STK33 kin inh 2.
C[C@H]1CN([C@@H](C)CO)C(=O)Cc2cc(NS(C)(=O)=O)ccc2O[C@@H]1CN(C)Cc1ccc(C(=O)Nc2ccccc2N)cc1 was read as NOMO-1 viab 16 and PD-1 reverse act 0.
`NC(=O)c1ccc(NCc2cccnc2)c([N+](=O)[O-])c1` gave NOMO-1 viab 28, PD-1 reverse act 0 and STK33 kin inh 6.
C[C@@H]1CN([C@@H](C)CO)C(=O)c2cccc(NC(=O)Nc3cccc4ccccc34)c2O[C@H]1CN(C)C(=O)Nc1ccccc1 was read as NOMO-1 viab 25 and PD-1 reverse act -2.
Cc1cc(S(=O)(=O)N2CCC(NC(=O)Cc3ccccc3)CC2)c(Cl)cc1Cl was read as NOMO-1 viab 33 and PD-1 reverse act -1.
COc1ccc(/C=C2\Oc3cc(O)cc(O)c3C2=O)cc1O was read as NOMO-1 viab 8, PD-1 reverse act 0 and STK33 kin inh 31*.
Screening c1ccc(-c2cnc3nonc3n2)cc1 returned NOMO-1 viab 115* and PD-1 reverse act -5.
C=C1C(C2(C)C=CC(=O)C(C)(C)C2CC(=O)OC)CC[C@@]2(C)[C@H](c3ccoc3)OC(=O)C3OC132 (stereo partly drawn) was read as NOMO-1 viab 110* and STK33 kin inh 0.
COc1ccc(S(=O)(=O)N(C)C[C@@H]2Oc3ccc(NC(=O)Nc4ccc(F)cc4)cc3CC(=O)N([C@H](C)CO)C[C@@H]2C)cc1 was read as NOMO-1 viab 33 and STK33 kin inh 2.
